Our source for the growth values is PubChem BioAssay (NCI).

Holding throughout (test): NCI-60 one-dose screen, 48 h (100 = growth as untreated, 0 = no growth, -100 = all killed)
What all share (settings): 10 µM unless noted

In experiment [1] the test system is HCT-15 colon.
The test system of experiment [2] is HT29 colon.
Experiment [3] concerns SNB-75 CNS.
Experiment [4] has as its system SNB-19 CNS.
In experiment [5] the test system is U251 CNS.
In experiment [6] the test system is PC-3 prostate.
Experiment [7] concerns SK-MEL-5 melanoma.
Experiment [8] concerns UACC-62 melanoma.
Experiment [9] deals with LOX IMVI melanoma.
Experiment [10] deals with SK-MEL-28 melanoma.
Experiment [11] deals with SK-MEL-2 melanoma.
Experiment [12] relates to SN12C renal.
Experiment [13] relates to UO-31 renal.
The test system of experiment [14] is TK-10 renal.
For experiment [15], the system named is ACHN renal.
In experiment [16] the test system is CAKI-1 renal.
The test system of experiment [17] is A498 renal.
Experiment [18] relates to CCRF-CEM leukemia.
Experiment [19] has as its system MOLT-4 leukemia.
Experiment [20] relates to EKVX NSCLC.

Where “and” joins values, the source holds several entries; their conditions need not be identical. Equal values may be shown once. The panel holds about 83,000 compounds, 20% with a hit somewhere; the sample as a whole holds those more often.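 Results are percent growth after 48 hours of single-concentration exposure. 100 means growth as in untreated cells, lower positive values show inhibition; negative values down to -100 show cell death.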 Calls of active or inactive are those of the source. Rule for the calls: active = growth percent below 10; inactive = the rest.

`CN1CCN(Cc2ccc(NC(=O)c3nc4ccc5[nH]ncc5c4c4c3CCCC4)cc2C(F)(F)F)CC1`: the growth in [1] was -74.6% (active); in experiment [2], -83.2% (active); in [3], -90% (active); in experiment [4], -88.8% (active); in [5], -91% (active); in experiment [6], -83.5% (active). Moreover, the growth in [7] was -92.6% (active); in experiment [8], -87.5% (active); in experiment [9], -94.9% (active); in experiment [10] it was -85.8% (active); in experiment [11], -63.5% (active); in experiment [12], -88.7% (active). Also, the growth in experiment [13] is -85.9% (active); in [14], -86.7% (active); in [15], -79.4% (active); in [16], -46.6% (active); in [17], 92.9% (inactive); in experiment [18], -11.1% (active). For the same compound, the growth in experiment [19] is -27% (active).
For the compound `COc1ccc(-c2cc(-c3cccc(Cl)c3)c(C#N)c(=O)[nH]2)c(OC)c1`, the growth in [1] is 97.7% (inactive); in experiment [2], 118% (inactive); in experiment [3] it was 72.7% (inactive); in [4], 94.2% (inactive); in [5], 96.4% (inactive); in [6] it was 92.3% (inactive). Further, the growth in experiment [7] is 94.2% (inactive); in experiment [8] it was 90.7% (inactive); in [9] it was 101% (inactive); in experiment [10] it was 92.2% (inactive); in experiment [11] it was 105% (inactive); in experiment [12], 97.1% (inactive). The growth was 85.3% (inactive) in [13]; 103% (inactive) in [14]; 97.2% (inactive) in experiment [15]; 90.9% (inactive) in experiment [16]; 68.2% (inactive) in experiment [17]; -2.24% (active) in experiment [18]. Besides, the growth in experiment [19] was 103% (inactive).
Consider `C#CCOCC1CN(C)C(=O)O1` (configuration not stated), for which the growth was 98.1% (inactive) in experiment [1]; 99.5% (inactive) in experiment [2]; 98.5% (inactive) in experiment [3]; 107% (inactive) in experiment [4]; 103% (inactive) in experiment [5]; 109% (inactive) in experiment [6]. Further, the growth in [7] was 114% (inactive); in experiment [8] it was 112% (inactive); in experiment [9] it was 105% (inactive); in [10] it was 110% (inactive); in [11], 116% (inactive); in experiment [20], 115% (inactive). Besides, the growth is 103% (inactive) in [12]; 97.1% (inactive) in experiment [13]; 110% (inactive) in [14]; 104% (inactive) in experiment [16]; 107% (inactive) in experiment [17]; 98.9% (inactive) in [18]. In addition, the growth in experiment [19] is 89.6% (inactive).
`C=C(C)[C@@H]1CC[C@]2(C(=O)N3CCN(C)CC3)CC[C@]3(C)[C@H](CC[C@@H]4[C@@]5(C)CC(CCCNC(C)=O)(CCCNC(C)=O)[C@H](OC(C)=O)C(C)(C)[C@@H]5CC[C@]43C)[C@@H]12`: the growth in [1] is 86.8% (inactive); in experiment [2], 83% (inactive); in experiment [3], 89.2% (inactive); in experiment [4], 99% (inactive); in experiment [5], 98.2% (inactive); in experiment [6], 74.9% (inactive). The growth in experiment [7] is 91.5% (inactive); in experiment [8], 99.3% (inactive); in experiment [9], 97.8% (inactive); in [10], 103% (inactive); in [11] it was 112% (inactive); in experiment [20] it was 96.4% (inactive). The growth in [12] was 96.5% (inactive); in [13], 80.5% (inactive); in [14] it was 109% (inactive); in experiment [16], 79.3% (inactive); in experiment [17] it was 109% (inactive); in experiment [18], 91.8% (inactive). Moreover, the growth in experiment [19] was 85.7% (inactive).
With `O=Nc1c(O)ccc2ccccc12`, the growth in [1] is 43% (inactive) and 103% (inactive); in experiment [2] it was 24.7% (inactive) and 109% (inactive); in [3], 114% (inactive); in experiment [4], 105% (inactive) and 106% (inactive); in experiment [5] it was 99.4% (inactive); in experiment [6], 6.57% (active) and 72.4% (inactive). Moreover, the growth in experiment [7] is 80.9% (inactive) and 82.8% (inactive); in [8], 21.2% (inactive) and 87.4% (inactive); in experiment [9], 3.68% (active) and 73.6% (inactive); in [10] it was 83% (inactive) and 102% (inactive); in experiment [11], 36.5% (inactive) and 107% (inactive); in experiment [12] it was 4.86% (active) and 93.6% (inactive). Moreover, the growth in [13] is 55.3% (inactive) and 52.1% (inactive); in experiment [14], 115% (inactive); in [15] it was 57.7% (inactive) and 83.3% (inactive); in experiment [16], 71.2% (inactive) and 96.3% (inactive); in [17], 84.6% (inactive) and 99.1% (inactive); in experiment [18] it was 20.6% (inactive) and 58.4% (inactive). Further, in experiment [19], the growth was 71.3% (inactive) and 72.6% (inactive).
Take `O=C(CCN1CCOCC1)Nc1cccc(-n2cc(-c3ccncc3)c(-c3ccc(Cl)c(O)c3)n2)c1`: the growth in [1] was 28.5% (inactive); in experiment [2] it was -7.51% (active); in experiment [3] it was -1.7% (active); in experiment [4], 48.8% (inactive); in experiment [5], 27.7% (inactive); in [6] it was 11.4% (inactive). Further, the growth was 20.3% (inactive) in [7]; 43.1% (inactive) in [8]; 23.1% (inactive) in experiment [9]; 49.6% (inactive) in experiment [10]; 14.8% (inactive) in experiment [11]; 42.8% (inactive) in [12]. Moreover, the growth in experiment [13] is 41.9% (inactive); in [14], 54.5% (inactive); in experiment [15] it was 34.2% (inactive); in [16], 38.6% (inactive); in experiment [17] it was 10.9% (inactive); in experiment [18], 17.7% (inactive). For the same compound, in [19], the growth was 28.6% (inactive).
As to `Nc1nc(N)c2c(n1)NC(c1ccc(Cl)cc1)CC(c1cccc(Nc3ccncc3)c1)=N2` (configuration not stated), the growth in experiment [1] was 71.5% (inactive); in [2] it was 21% (inactive); in [3], 67.2% (inactive); in [4] it was 61.8% (inactive); in [5], 34.6% (inactive); in [6], 38.2% (inactive). Moreover, the growth in experiment [7] was 52.1% (inactive); in experiment [8], 69.2% (inactive); in [9], 25.4% (inactive); in [10] it was 72.2% (inactive); in [11] it was 76.3% (inactive); in experiment [12] it was 53% (inactive). Moreover, the growth in experiment [13] was 90.6% (inactive); in [14] it was 113% (inactive); in experiment [15] it was 73.5% (inactive); in experiment [16] it was 73.7% (inactive); in experiment [17], 81.1% (inactive); in experiment [18], 32.7% (inactive). The growth in experiment [19] is 38.1% (inactive).
As for `COc1ccc(-c2[nH]c3ccccc3c2-c2ccc(OC)cc2)cc1`, the growth is 39.8% (inactive) in [1]; 29.8% (inactive) in [2]; 31.5% (inactive) in experiment [3]; 53.6% (inactive) in experiment [4]; 44% (inactive) in experiment [5]; 47.5% (inactive) in experiment [6]. The growth in experiment [7] is 58.1% (inactive); in experiment [8], 56.7% (inactive); in experiment [9], 46.3% (inactive); in experiment [10], 51.4% (inactive); in [11], 64.6% (inactive); in experiment [20] it was 73.8% (inactive). Also, the growth in experiment [12] is 63.4% (inactive); in experiment [13], 67.7% (inactive); in experiment [14], 87.4% (inactive); in experiment [16], 63.2% (inactive); in experiment [17], 45% (inactive); in [18], 9.28% (active). Further, the growth in experiment [19] was 49.9% (inactive).
